Activity calls are given as the source filed them. Rule for the calls: active = hit-call score of the fitted dose curve at least 0.9, where 1 is the maximum; inactive = score below 0.9.
Test: CCTE_Deisenroth_5AR_NBTE_donor: CCTE's 5alpha-reductase NanoBRET Target Engagement Assay […], Deisenroth Lab (AID 2284319)
Details: actives raise or lower the signal
Experimental: CCTE_Deisenroth_5AR NBTE (5alpha-reductase NanoBRET Target Engagement Assay) is a cell-based, single-readout assay that uses HEK293T, a human kidney cell line, with measurements taken at 5 hours after chemical dosing in a 384 well plate. This assay includes a primary and secondary screen as well as an autofluorscence screen.CCTE_Deisenroth_5AR NBTE_donor is one of four assay components measured from the CCTE_Deisenroth_5AR NBTE assay. It is designed to make measurements of donor luminescence, as detected by bioluminescence intensity emission signals using spectrometry technology.Data from the assay component CCTE_Deisenroth_5AR NBTE_donor was analyzed into 1 assay endpoint. This assay endpoint, CCTE_Deisenroth_5AR NBTE_donor, was analyzed with bidirectional fitting relative to DMSO as the negative control and baseline of activity. Using a type of inducible reporter, gain or loss-of-signal activity can be used to understand changes in the donor luminescence as related to 5alpha-reductase catalytic function. Furthermore, this assay endpoint can be referred to as a secondary readout, because this assay has produced multiple assay endpoints where this one serves an artifact detection function.
For transient expression of the SRD5A2-NanoLuc fusion protein, HEK293T cells are reverse transfected with pNLF1-C-SRD5A2 expression vector and incubated for 20 hours to facilitate fusion protein expression. For assay setup, 384-well non-binding surface (NBS) microplates are pre-dispensed with test chemical across an 8-point concentration series (10 nM - 29.9 uM) with two technical replicates per run. Cell suspensions are dispensed into the microplates and incubated with test chemical for a duration of three hours. Following pre-incubation with test chemical, the testosterone tracer is dispensed into each well and incubated an additional two hours. The total incubation period with test chemical is five hours, with testosterone tracer added the final two hours to reach target engagement equilibrium. For the NanoBRET endpoint measurements, a solution of Nano-Glo substrate and extracellular NanoLuc inhibitor solution is added to each test well and immediately scanned on a plate reader configured with multichromatic emission settings for donor luminescence ([…]) and acceptor fluorescence ([…]). DMSO solvent controls are included as baseline control. Plate-matched samples are run with mock tracer conditions or testosterone tracer to discriminate any potential non-specific substrate interference.

Row | SMILES | AC50 | outcome
1 | [Cl-].[Cl-].[Hg+2] | 74.8 µM (active) | 
2 | C[C@]12C=CC3=C4CCC(=O)C=C4CC[C@H]3[C@@H]1CC[C@@H]2O |  | inactive
3 | Cc1ccc(N)c(N)c1 |  | inactive
4 | Nc1ccc(N=Nc2ccccc2)cc1 | 23.8 µM (active) | 
5 | COc1cc(C=O)cc2c1[C@H](COC(N)=O)[C@]1(OC(C)=O)ON2C[C@H]2[C@@H]1N2C(C)=O |  | inactive
6 | CCC[CH2][Sn]([Cl])([CH2]CCC)[CH2]CCC | 4.88 µM (active) | 
7 | Cc1cc(N=Nc2ccccc2C)ccc1N | 40.6 µM (active) | 
8 | CCCCCCCCn1sccc1=O | 72.7 µM (active) | 
9 | c1ccc2c(c1)-c1cccc3cccc-2c13 |  | inactive
10 | CC(C)(O)c1cnn2c(-c3ccc(F)c(-c4c(F)cccc4C#N)c3)cnc2n1 |  | inactive

Reference: PubChem BioAssay (EPA / NIEHS)
